Test results published in PubChem BioAssay (NCATS).
Where “and” joins values, the source holds several entries; their conditions need not be identical. Identical values can stand only once. Inconclusive results are not listed. Calls of active or inactive are those of the source. Unless noted, the call rests on the fitted dose curve; in most records, active means well fitted curve in the direction sought with a large enough effect; inconclusive means small, poorly fitted or top-dose-only effect, or another doubt; inactive means no such curve, though single readings can be large; an effect the other way counts as inactive or inconclusive.

Assays:
[1] = Cell Viability - SK-N-SH (AID 435; calls by dose curve;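 further: potency means the concentration at half of the fitted maximal effect; compound exposure lasted 40 h at 37 °C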); settings: SK-N-SH neuroblastoma cell viability qHTS
How it was run: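 Cells seeded at 1500 per well and incubated 5 hr at 37 °C. Compound added, then 40 hr at 37 °C. CellTiter-Glo added, 20 min at room temperature, luminescence read.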

[2] = Cell Viability - HUV-EC-C (AID 542); settings: HUV-EC-C endothelial cell viability, qHTS; series mostly up to 92.2 µM;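 further: cells exposed to compound for 40 hours; on the % scale 0 is the no-effect control and ±100 the full control effect; nearly all actives have a fitted effect of over 35% in size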
How it was run: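 CellTiter-Glo luminescence measured ATP loss in HUV-EC-C cells (1000/well) after 40 hr compound exposure at 37 °C, in complete culture medium. Concentration-response data were Hill-fitted to give AC50.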

[3] = Cellular Toxicity (caspase-3) Mesangial (AID 660); settings: mesangial cells, normalized: DMSO 0%, 100 µM tamoxifen 100%; series mostly up to 91.7 µM;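 further: combined caspase 3 and 7 activity read by Caspase-Glo luminescence; cells exposed to compound for 16 h before the caspase read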
How it was run: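 Caspase 3/7 activation measured by Caspase-Glo 3/7 luminescence (20 min, room temperature) following 16 h exposure of mesangial cells (1000/well); AC50 from Hill-equation fit, normalized to DMSO and 100 uM tamoxifen.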

[4] = Cellular Toxicity (caspase-3) N2a (AID 665); settings: N2a cells, luminescence, normalized: DMSO 0%, 10 µM staurosporine 100%; series mostly up to 92.2 µM;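 further: compound exposure lasted 16 h at 37 °C before readout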
How it was run: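 Caspase-3/7 activation measured as luminescence from Caspase-Glo reagent (1 h, room temperature) after 16 h compound exposure of mouse N2a cells. AC50 values from Hill-equation concentration-response, scaled between DMSO and 10 uM staurosporine.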

[5] = Cellular Toxicity (caspase-3) NIH 3T3 (AID 666); settings: NIH 3T3 caspase-3 activation, apoptosis/toxicity; series mostly up to 92.2 µM;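 further: caspase signal read after 16 h compound exposure; 0% = DMSO basal and 100% = 100 µM tamoxifen stimulation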
How it was run: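 Caspase-Glo 3/7 luminescence reported caspase activation in 1000 NIH 3T3 cells/well after 16 h compound exposure at 37 C. DMSO set basal and 100 uM tamoxifen set 100% stimulation; concentration-response modeled with the Hill equation for AC50.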

[6] = Cellular Toxicity (caspase-3) Renal Proximal Tubule (AID 667); settings: renal proximal tubule cells; series mostly up to 91.7 µM;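 further: cells exposed to compound for 16 hours at 37 °C before detection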
How it was run: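 In qHTS format, rat primary proximal tubule cells seeded at 1000 per well are exposed to compounds for 16 hours at 37 °C. An increase in Caspase-Glo 3/7 luminescence indicates caspase activation.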

[7] = Cell Viability - LYMP2-009 (AID 968); settings: LYMP2-009 lymphoblastoid cell viability; series mostly up to 92.2 µM;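 further: 0% = DMSO alone and the full-kill end = tetraoctylammonium bromide at 92 µM; nearly all actives have a fitted effect of over 55% in size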
[8] = Cell Viability - LYMP2-011 (AID 969); settings: LYMP2-011 lymphoblastoid cells viability; series mostly up to 92.2 µM;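 further: 0% = DMSO only and full inhibition = 92 µM tetraoctylammonium bromide; nearly all actives have a fitted effect of over 60% in size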
How it was run: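 Cytotoxicity qHTS with ATP content as read-out: lymphoblastoid cells (2500/well) exposed to compound for 24 h at 37 C, then luciferase luminescence measured. Concentration-response data fitted with the standard Hill equation to give AC50.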

[9] = Cell Viability - LYMP2-013 (AID 970); settings: LYMP2-013 lymphoblastoid cells viability; series mostly up to 92.2 µM;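 further: 0% = DMSO only and full inhibition = tetraoctylammonium bromide control; nearly all actives have a fitted effect of over 55% in size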
How it was run: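 qHTS cytotoxicity: ATP-dependent luminescence (CellTiter-Glo, 30 min room temperature) read after 24 h compound exposure at 37 C of 2500 LYMP2-013 lymphoblastoid cells per well. Concentration-response fitted with Hill equation to give AC50.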

[10] = Cell Viability - LYMP2-015 (AID 971); settings: LYMP2-015 lymphoblastoid cell viability; series mostly up to 92.2 µM;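 further: 0% = DMSO only and full effect = 92 µM tetraoctylammonium bromide; nearly all actives have a fitted effect of over 55% in size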
How it was run: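 Cytotoxicity readout: decrease in intracellular ATP (CellTiter-Glo luminescence) in 2500 LYMP2-015 lymphoblastoid cells/well after 24 h compound exposure at 37 C. Concentration-response data fitted with the standard Hill equation to give AC50.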

[11] = Cell Viability - LYMP2-021 (AID 974); settings: LYMP2-021 lymphoblastoid cells viability; series mostly up to 92.2 µM; further: on the % scale 0 is the no-effect control and ±100 the full control effect; nearly all actives have a fitted effect of over 55% in size
How it was run: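 AC50 values come from Hill-equation fits to CellTiter-Glo luminescence (ATP content), read after 24 hour compound exposure at 37 C of 2500 LYMP2-021 lymphoblastoid cells/well; tetraoctylammonium bromide as positive control.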

[12] = Cell Viability - LYMP2-002 (AID 977); settings: LYMP2-002 lymphoblastoid cell viability, qHTS; series mostly up to 92.2 µM;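 further: plate controls were DMSO only for no effect and 92 µM tetraoctylammonium bromide for full effect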
How it was run: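 Human lymphoblastoid cells, 2500/well, complete medium; 5 h 37 C settle; compound 24 h 37 C; CellTiter-Glo, 30 min RT; luminescence. Decrease in ATP = cytotoxicity; AC50 via Hill equation.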

[13] = Cell Viability - LYMP2-006 (AID 978); settings: LYMP2-006 lymphoblastoid cell viability, qHTS; series mostly up to 92.2 µM; further: on the % scale 0 is the no-effect control and ±100 the full control effect; nearly all actives have a fitted effect of over 60% in size
How it was run: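 Concentration-dependent loss of intracellular ATP in a human lymphoblastoid line after 24 hr treatment at 37 C was measured by CellTiter-Glo luminescence, with AC50 values obtained from standard Hill-equation modelling.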

[14] = Cell Viability - LYMP2-022 (AID 987); settings: LYMP2-022 lymphoblastoid cell viability; series mostly up to 92.2 µM
How it was run: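 Cytotoxicity read as decreased cellular ATP (CellTiter-Glo luminescence, 30 min room temperature) after 24 hours compound exposure of 2500 lymphoblastoid LYMP2-022 cells/well at 37 C. Concentration-response data fitted with standard Hill equation for AC50.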

[15] = Cell Viability - LYMP2-024 (AID 988); settings: LYMP2-024 lymphoblastoid cell viability; series mostly up to 92.2 µM;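 further: plate controls were DMSO only for no effect and 92 µM tetraoctylammonium bromide for full effect; nearly all actives have a fitted effect of over 60% in size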
How it was run: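 Cytotoxicity was taken as a decrease in ATP (CellTiter-Glo luminescence) after 24 hr compound exposure at 37 C of LYMP2-024 lymphoblastoid cells, 2500 cells/well. Concentration-response data were fitted to the Hill equation to give AC50.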

[16] = target: Retinoic acid receptor RXR-alpha (Homo sapiens) (UniProt P19793); test: qHTS assay for small molecule antagonists of retinoid X receptor alpha signaling (AID 588546; active means well fitted inhibition curve with a large enough effect in the signal ratio, with a control signal flat, not every such curve was filed as active; the % refers to the signal ratio;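 further: cells stimulated with 9-cis-retinoic acid as agonist; on the % scale 0 is the no-effect control and ±100 the full control effect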); settings: HEK293T RXRa-UAS-bla, beta-lactamase ratio, antagonist mode
Retinoic acid receptor RXR-alpha (Homo sapiens), sequence (P19793 whole entry, looked up): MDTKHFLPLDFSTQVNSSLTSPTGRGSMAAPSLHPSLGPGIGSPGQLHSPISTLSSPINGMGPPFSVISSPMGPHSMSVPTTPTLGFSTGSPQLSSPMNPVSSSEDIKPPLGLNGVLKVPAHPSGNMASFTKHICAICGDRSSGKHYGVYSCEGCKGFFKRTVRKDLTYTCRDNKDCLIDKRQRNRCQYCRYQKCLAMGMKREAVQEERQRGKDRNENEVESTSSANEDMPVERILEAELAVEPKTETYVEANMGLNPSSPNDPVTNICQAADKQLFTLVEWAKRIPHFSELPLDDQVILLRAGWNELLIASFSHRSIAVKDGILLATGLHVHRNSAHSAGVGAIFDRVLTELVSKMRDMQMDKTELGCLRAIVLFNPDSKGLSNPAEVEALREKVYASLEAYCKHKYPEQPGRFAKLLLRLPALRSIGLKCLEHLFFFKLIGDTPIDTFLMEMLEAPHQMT
How it was run: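 Beta-lactamase reporter inhibition, read as CCF4 fluorescence ratio (ex 405, em 460/530 nm) after 2 h at RT. HEK293T UAS-bla cells, 2500/well, were stimulated with 9-cis-RA at 500 or 100 nM final alongside test compound for 18 h at 37 C.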

[17] = qHTS assay for cell viability of the p53RE-bla HCT-116 cell line (AID 743292); settings: p53RE-bla HCT-116 viability, ATP luminescence, 16 h; series mostly up to 95 µM
How it was run: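 Intracellular ATP of p53RE-bla HCT-116 cells measured by luciferase luminescence following 16 h compound incubation at 37 C; DMSO-only wells served as vehicle controls.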

[18] = MultiTox-Fluor Cytotoxicity Assay - LYMP1-001 - Live Cells (AID 947); settings: LYMP1-001 lymphoblastoid cells, live-cell protease fluorescence viability; series mostly up to 92.2 µM;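 further: 0% = DMSO only and full inhibition = tetraoctylammonium bromide control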
[19] = qHTS assay for small molecule agonists of the antioxidant response element (ARE) signaling pathway measured by Nrf2-dependant transcriptional activity (AID 720636; active means well fitted curve in the direction sought with a large enough effect in the repeat runs; an effect the other way counts as inactive or inconclusive;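 further: HepG2 cells with an ARE-driven luciferase reporter; % of control where 0% means no effect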); settings: ARE-luc HepG2, Nrf2 luciferase reporter, 16 h; series mostly up to 92.4 µM
How it was run: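 In HepG2 cells engineered with an Nrf2-responsive luciferase gene, ARE induction was quantified as luminescence after 16 hr compound treatment at 37 C.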

[20] = Cellular Toxicity (caspase-3) H-4-II-E (AID 663); settings: H-4-II-E rat hepatoma; Potency: caspase-3 activation; series mostly up to 92.2 µM;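 further: cells exposed to compound for 16 hr before readout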
How it was run: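 H-4-II-E rat hepatoma, 1500 cells/well, 5 hr settle at 37 °C; compound 16 hr, 37 °C, complete medium; Caspase-Glo 3/7, 20 min RT; luminescence. DMSO = 0%, 100 uM tamoxifen = 100%; Hill-equation AC50.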

Nc1ccc(-c2ccccc2)cc1
inactive: Potency [1] > 92 µM | Potency [2] | outcome [3] | outcome [4] | Potency [5] | outcome [6] | Potency [7] | Potency [8] | Potency [9] | Potency [10] | Potency [11] | Potency [12] | Potency [13] | Potency [14] | Potency [15] | max response [16] -7.2% | Potency [17]

Clc1cc(Cl)c(Cl)c(Cl)c1
inactive: Potency [2] | outcome [3] | outcome [4] | Potency [5] | outcome [6] | outcome [18] | Potency [8] | Potency [9] | Potency [10] | Potency [12] | Potency [13] | Potency [14] | Potency [15] | max response [16] 14.2% | Potency [19] | Potency [17]

CN(C)C(=O)Nc1cccc(C(F)(F)F)c1
inactive: Potency [2] | Potency [20] | Potency [5] | outcome [18] | Potency [7] | Potency [8] | Potency [9] | Potency [10] | Potency [11] | Potency [12] | Potency [13] | Potency [15] | max response [16] 1.67% and -16% | Potency [19] | Potency [17]

Nc1ccc(Cl)c(Cl)c1
inactive: Potency [2] | outcome [3] | Potency [20] | outcome [4] | Potency [5] | outcome [6] | Potency [7] | Potency [9] | Potency [11] | Potency [12] | Potency [14] | Potency [15] | max response [16] -9.29% | Potency [19] | Potency [17]

C=C(C)CCl
inactive: Potency [2] | Potency [20] | outcome [4] | Potency [5] | outcome [6] | Potency [7] | Potency [8] | Potency [9] | Potency [10] | Potency [11] | Potency [12] | Potency [13] | Potency [15] | max response [16] 1.96%

CCOP(=S)(OCC)SCCSCC
inactive: Potency [1] > 92 µM | Potency [2] | outcome [3] | Potency [20] | outcome [4] | Potency [5] | outcome [6] | outcome [18] | Potency [7] | Potency [8] | Potency [10] | Potency [11] | Potency [12] | Potency [13] | Potency [14] | Potency [15] | max response [16] -3% and -2.15% | Potency [19] | Potency [17]

O=[N+]([O-])CCO
inactive: Potency [2] | outcome [3] | Potency [20] | outcome [4] | outcome [6] | outcome [18] | Potency [7] | Potency [8] | Potency [9] | Potency [10] | Potency [12] | Potency [15] | Potency [19] | Potency [17]

Oc1cc(Cl)cc(Cl)c1
inactive: Potency [1] > 92 µM | Potency [2] | outcome [3] | Potency [20] | outcome [4] | Potency [5] | outcome [18] | Potency [7] | Potency [8] | Potency [9] | Potency [10] | Potency [11] | Potency [13] | Potency [14] | Potency [15] | max response [16] -5.58% | Potency [19]

CCOS(C)(=O)=O
inactive: Potency [1] > 92 µM | Potency [2] | outcome [3] | Potency [20] | outcome [4] | Potency [5] | outcome [6] | outcome [18] | Potency [7] | Potency [8] | Potency [9] | Potency [10] | Potency [11] | Potency [13] | Potency [14] | Potency [15] | max response [16] -0.383% | Potency [19]

ClC(Cl)Br
inactive: Potency [1] > 92 µM | Potency [2] | outcome [3] | Potency [20] | outcome [4] | outcome [6] | outcome [18] | Potency [8] | Potency [10] | Potency [11] | Potency [12] | Potency [13] | Potency [15] | Potency [19] | Potency [17]

C=CCCC#N
inactive: Potency [1] > 92 µM | Potency [2] | outcome [3] | Potency [20] | outcome [4] | Potency [5] | outcome [6] | outcome [18] | Potency [7] | Potency [8] | Potency [10] | Potency [11] | Potency [12] | Potency [13] | Potency [14] | Potency [15] | max response [16] 17.4% | Potency [19] | Potency [17]

Cc1ccccc1[N+](=O)[O-]
inactive: outcome [3] | Potency [20] | outcome [4] | Potency [5] | outcome [6] | outcome [18] | Potency [7] | Potency [8] | Potency [9] | Potency [10] | Potency [11] | Potency [14] | Potency [15] | max response [16] 10.9% | Potency [17]

CNC(=O)O/N=C/C(C)(C)S(C)=O (stereo not given)
inactive: Potency [1] > 92 µM | Potency [2] | outcome [3] | Potency [20] | Potency [5] | outcome [6] | outcome [18] | Potency [7] | Potency [8] | Potency [11] | Potency [12] | Potency [13] | max response [16] 12.4% and -11.4% | Potency [19] | Potency [17]

Cc1ccc([N+](=O)[O-])cc1
inactive: Potency [2] | outcome [3] | Potency [20] | outcome [4] | Potency [5] | outcome [6] | outcome [18] | Potency [8] | Potency [9] | Potency [10] | Potency [11] | Potency [12] | Potency [14] | Potency [15] | Potency [19] | Potency [17]
